This is one part of a sample in which hits are shown more often than they occur.
TTR transcr act: TTR transcription activation, primary screen; activation, % at 16.7 µM; SH-SY5Y TTR promoter Gaussia luciferase, luminescence; 100% = recombinant luciferase protein wells; 92,000 compounds, 1.3% hits; AID 1117267;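 active = activation above the mean of all tested compounds plus 3 SD, cut at about 9.5% in these data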;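 note: cells exposed to compounds for one day before reading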
HuH7 TTR inh: HuH7 TTR transcription inhibition, counter-screen. shares compounds with TTR transcr act. HuH7 TTR promoter-Gaussia luciferase reporter, luminescence. inhibition, % at 16.7 µM. 1,100 compounds, 4% hits. AID 1117279;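 active = average inhibition above the solvent-only control wells' mean plus 3 SD, cut at about 15% in these data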;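 note: inhibitors lower well luminescence so higher value means more inhibition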
TTR act confirm: human TTR transcription activation, confirmation | shares compounds with TTR transcr act | activation, % at 16.7 µM | AID 1117280 | SHSY5Y TTR promoter Gaussia luciferase, luminescence; 100% = purified Lucia enzyme wells, no cells | 1,100 tested, under 10 active;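 active = mean activation above a set limit taken from the earlier primary screen, cut at about 11% in these data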
Of the large screens only hits and unclear results are named; the others gave an inactive call (follow-up assays come after a bar, where shown).

Cc1oc(=O)cc(OCc2ccccc2)c1C	none
CCn1c(SCC(=O)Nc2cccc(OC)c2)nc2ccccc2c1=O	none
CC(=O)c1sc(-c2ccccc2)cc1NS(=O)(=O)c1ccccc1	none
O=C(N/C(=C\c1cccs1)C(=O)N1CCOCC1)c1ccco1	none
CCCCCn1c(=O)c(Cc2ccccc2)c(O)c2ccccc21	none
Cc1ccc(OCc2nc3ccccc3n2C(C)C(=O)Nc2c(C)cccc2C)cc1 (centres undefined)	none
CC1CCCCC1NS(=O)(=O)c1ccc(-n2cnnn2)cc1 (centres undefined)	none
Cc1nn(-c2ccccc2)nc1CNC(=O)CC(C)(C)C	none
Cc1nn(C)c(C)c1CCC(=O)N1CCCC(C(=O)c2cccc(OC(C)C)c2)C1 (centres undefined)	TTR transcr act 10.1 | HuH7 TTR inh inactive | TTR act confirm inactive
CC(C)C[C@H](NC1(C(=O)NCCc2c[nH]c3ccccc23)CCC1)C(=O)NCCCc1ccccc1	none
CC(C)(C)C(=O)C1=C(O)C(=O)N(c2ccccc2)C1c1ccccc1 (centres undefined)	none
CCc1cccc(C)c1NC(=O)CN1C(=O)NC(CCc2ccccc2)C1=O (centres undefined)	TTR transcr act 15.4 | HuH7 TTR inh inactive | TTR act confirm inactive
COc1cc(NC(=S)N(C)CCC#N)c(OC)cc1Cl	TTR transcr act 11 | HuH7 TTR inh inactive | TTR act confirm inactive
COC(=O)CC1C(=O)NC2CCCCC2N1C(=O)CCl (centres undefined)	none
O=C1Nc2ccccc2N(O)N1c1ccc(S(=O)(=O)N2CCOCC2)cc1	none
Cc1ccccc1Nc1nc(N)nc(CSc2nnc(C)n2C)n1	none
COc1ccc(S(=O)(=O)Nc2ccccc2)cc1OC	none
COCC(=O)Nc1cc(OC)c(Cl)cc1OC	none
Cc1ccc(C#N)c(SCc2cccc(Br)c2)n1	TTR transcr act 13 | HuH7 TTR inh inactive | TTR act confirm inactive
N/C(=N\OC(=O)c1ccc(OCC(F)(F)F)nc1)c1ccc(Cl)cc1	none
CCCC(=O)OCC(=O)Nc1ccccc1C#N	none
CCn1c(Cc2ccccc2)n[nH]c1=S	none
O=C(NCC(c1ccccc1)c1ccccc1)[C@H](Cc1c[nH]c2ccccc12)NC1(C(=O)NC2CCCCC2)CCN(Cc2ccccc2)CC1	none
CC(C)CN1CCC(=O)N(CCSc2ccccc2)CC1	none
CSc1ccccc1-c1cnc(NC(C)=O)cn1	none
COC(=O)[C@]1(CC(C)C)N[C@H](c2ccc(SC3CCCCC3)c(OC)c2)[C@@H]2C(=O)N(C)C(=O)[C@@H]21	none
C=CCNC(=S)/C(=C(\[O-])c1ccc(Cl)cc1)[n+]1ccccc1	none
COC(=O)CN1C(=O)N(c2ccccc2)C(N(O)C(=O)Nc2ccccc2)C1(C)C (centres undefined)	none
O=C(CCN1CCOCC1)c1ccccc1	none
CC(=O)c1cccc(N(CC(=O)Nc2ccc(S(=O)(=O)N3CCCC3)cc2)S(C)(=O)=O)c1	none
Cc1cc(=O)oc2cc(OCCSc3nnc(-c4ccccc4)o3)ccc12	none
O=C(COc1cccc(C(F)(F)F)c1)NCC(c1ccco1)N1CCCCC1 (centres undefined)	none
COc1cccc(NC(=O)CN2C(=O)NC(CCc3ccccc3)C2=O)c1 (centres undefined)	none
COc1ccc(C(=O)C(C)C(C)=O)c(OCc2ccccc2)c1OC (centres undefined)	TTR transcr act 14.0 | HuH7 TTR inh inactive | TTR act confirm inactive
O=C(OCc1cn(Cc2ccccc2)nn1)N1CCCC1	none
CCOc1ccc(CCNC(=O)c2c(C)nn(-c3ccccc3)c2Cl)cc1OCC	TTR transcr act 12 | HuH7 TTR inh inactive | TTR act confirm inactive
CCOC(=O)N1CCN(C(=O)C[C@@H]2C(=O)N3CCCC4=C3[C@@]2(C(=O)OC)CCCC4)CC1	none
CCCCCCCCN1C(=O)[C@@H](CC(=O)N2CCN(C(=O)C3CC3)CC2)C[C@@]2(C(=O)OC)C1=C[C@H](C(C)C)O[C@@H]2C1CC1	none
CCC[C@H]1[C@@H](OC(=O)NCCc2ccccc2)CC[C@@]23CCCN2C(=O)CCC[C@@H]13	none
COC(=O)CC1C(=O)NCCN1C(=O)OC(C)(C)C (centres undefined)	none
CC1CCN(c2c(NCC3CCC(C(=O)NCCc4ccccc4)CC3)c(=O)c2=O)CC1 (centres undefined)	none
O=C(NC(=O)c1ccccc1Cl)Nc1ccc(-c2cnco2)cc1	none
O=C1c2ccccc2C(=O)N1Cc1cccnc1	none
COC(=O)c1cccc(NC(=S)Nc2cccc(Cl)c2Cl)c1	none
Cc1ccc(CSCCNC(=O)CN2C(=O)c3ccccc3S2(=O)=O)cc1	TTR transcr act 9.9 | HuH7 TTR inh inactive | TTR act confirm inactive
NNS(=O)(=O)c1ccc(Cc2ncc(C(F)(F)F)cc2Cl)s1	none
Cc1ccc(OCc2nnc(SCC(=O)O)n2-c2ccccc2)cc1	none
COC(=O)c1cc(NC(=O)c2c(C)noc2C)ccc1N1CCOCC1	none
Cc1ccccc1NC(=O)/C(=C\c1cccs1)NC(=O)c1ccco1	none
CN(C)Cc1cn(CC[C@@H]2CC[C@@H](NC(=O)Nc3ccccc3F)[C@@H](CO)O2)nn1	none
O=C(CNC1CCCC1)Nc1cc(Cl)ccc1[N+](=O)[O-]	none
Cc1ccc(C(=O)CNc2ccc(C)cc2C)cc1	none
CCCOc1ccc(-c2cc(C(C)=O)c3n(c2=O)CCC3)cc1	none
CCOc1ccc(C(=O)Nc2cccc(C(=O)O)c2C)cc1Cl	none
Cc1ccc2c(N)c(C#N)sc2n1	TTR transcr act 27
Cc1noc(C)c1NC(=O)N(C)C[C@H]1Oc2ccc(NC(=O)C3CCCCC3)cc2C(=O)N([C@H](C)CO)C[C@@H]1C	none
Cc1ccccc1CN1CCCCC(NC(=O)c2ccc(N(C)C)cc2)C1=O (centres undefined)	TTR transcr act 13 | HuH7 TTR inh inactive | TTR act confirm inactive
CCC(C#Cc1ccccc1)N(C)C(N)=NC(=O)/C=C/c1ccccc1 (centres undefined)	none
Cn1nc(C(C)(C)C)c(NC(=O)c2ccc(F)cc2)c1C(C)(C)C	none
FC(F)(F)c1ccccc1Cn1ccc2ccc(-c3ccc4ccn(Cc5ccccc5)c4c3)cc21	none
CCOC(=O)C1CCN(C(=O)/C=C/c2ccc(OC)cc2)CC1	none
COC(=O)[C@H]1[C@@H](C)N(CCc2cc(OC)c(OC)c(OC)c2)C(=O)N[C@H]1c1ccccc1	none
COC(=O)c1ccc(NC(=O)C[n+]2ccccc2)cc1	TTR transcr act 10 | HuH7 TTR inh inactive | TTR act confirm inactive
CCCCCc1ccc2cc(C#N)ccc2n1	none
Cc1ccc(CC(=O)OCC(=O)NC2CCCC(C)C2C)cc1C (centres undefined)	none
Cc1ccccc1NC(=O)C1Cc2ccccc2CN1C(=O)OCc1ccccc1 (centres undefined)	TTR transcr act 11 | HuH7 TTR inh inactive | TTR act confirm inactive
c1ccc2sc(-c3csc4c3CCNC4)nc2c1	none
COC(=O)C(CSCc1ccccc1)NC(=O)CCNC(=O)OCc1ccccc1 (centres undefined)	TTR transcr act 13.7 | HuH7 TTR inh inactive | TTR act confirm inactive
Nn1cc(-c2ccccc2)nc1SCC(=O)Nc1ccc2c(c1)OCO2	TTR transcr act 13.5 | HuH7 TTR inh inactive | TTR act confirm inactive
Cc1cc(C)c2c(N)c(C(=O)Nc3ccccc3Cl)sc2n1	TTR transcr act 12 | HuH7 TTR inh inactive | TTR act confirm inactive

Screening results as filed in PubChem BioAssay.
